The results in this text go back to article PMC7862700, “An all-to-all approach to the identification of sequence-specific readers for epigenetic DNA modifications on cytosine”.

Common to all, as to test: DAPPL (digital affinity profiling via proximity ligation, sequencing); 10 mM Tris-HCl pH 7.5, 50 mM NaCl, 1 mM DTT, 4% glycerol, room temperature, 30 min; GST-TFs on glutathione beads, 16-mer random dsDNA library, 0.1% formaldehyde crosslink after washing; high values mean tight binding
One assay has as its target HSF1 (Homo sapiens, UniProt Q00613 1-529). The note with it: protein: recombinant; tags: N-terminal GST; chain copies: 3; dsDNA, one strand shown. In outline:
(§1)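 A tag-only sample was pooled with DNA-barcoded human transcription factors that had been expressed in yeast as GST fusions and captured on glutathione beads. The pools were incubated for 30 min at room temperature with 200 nmole of a random double-stranded 16-mer DNA library in Tris/NaCl/DTT/glycerol buffer, then washed, crosslinked with 0.1% formaldehyde, proximity-ligated (BsaI/T4 ligase, 1 h, 37 °C), PCR-amplified and sequenced on an Illumina NextSeq500. Binding signal is each hexamer's read frequency for a factor divided by its frequency for the tag-only sample.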

The next assay concerns the target T1, SPIC (Homo sapiens, UniProt Q8N5J4 1-248).
T1 sequence: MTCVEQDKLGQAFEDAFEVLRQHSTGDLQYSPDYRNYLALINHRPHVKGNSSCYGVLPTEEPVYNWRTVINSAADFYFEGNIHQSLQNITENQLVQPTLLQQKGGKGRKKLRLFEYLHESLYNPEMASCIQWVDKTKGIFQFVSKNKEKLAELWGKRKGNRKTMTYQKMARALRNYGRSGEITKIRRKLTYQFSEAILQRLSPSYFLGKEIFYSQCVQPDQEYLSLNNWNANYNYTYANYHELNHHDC
The note with it: protein: recombinant; tags: N-terminal GST; dsDNA, one strand shown. In outline: as §1

The next assay deals with CRX (Homo sapiens, UniProt O43186 1-299). The note with it: protein: recombinant; tags: N-terminal GST; dsDNA, one strand shown. In outline:
as §1

Another assay deals with T2, EHF (Homo sapiens, UniProt Q9NZC4 1-300).
T2 sequence: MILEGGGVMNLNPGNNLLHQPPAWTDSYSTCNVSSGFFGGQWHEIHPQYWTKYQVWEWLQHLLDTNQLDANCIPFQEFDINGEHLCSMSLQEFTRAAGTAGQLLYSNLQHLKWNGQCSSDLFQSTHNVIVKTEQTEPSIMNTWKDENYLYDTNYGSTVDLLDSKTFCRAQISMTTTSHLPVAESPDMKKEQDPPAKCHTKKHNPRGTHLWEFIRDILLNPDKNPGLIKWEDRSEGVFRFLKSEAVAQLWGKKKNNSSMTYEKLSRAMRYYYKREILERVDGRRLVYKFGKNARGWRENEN
The note with it: protein: recombinant; tags: N-terminal GST; dsDNA, one strand shown. The essentials: as §1

Sequence of HSF1 (Q00613 whole entry, the tested form may be a part): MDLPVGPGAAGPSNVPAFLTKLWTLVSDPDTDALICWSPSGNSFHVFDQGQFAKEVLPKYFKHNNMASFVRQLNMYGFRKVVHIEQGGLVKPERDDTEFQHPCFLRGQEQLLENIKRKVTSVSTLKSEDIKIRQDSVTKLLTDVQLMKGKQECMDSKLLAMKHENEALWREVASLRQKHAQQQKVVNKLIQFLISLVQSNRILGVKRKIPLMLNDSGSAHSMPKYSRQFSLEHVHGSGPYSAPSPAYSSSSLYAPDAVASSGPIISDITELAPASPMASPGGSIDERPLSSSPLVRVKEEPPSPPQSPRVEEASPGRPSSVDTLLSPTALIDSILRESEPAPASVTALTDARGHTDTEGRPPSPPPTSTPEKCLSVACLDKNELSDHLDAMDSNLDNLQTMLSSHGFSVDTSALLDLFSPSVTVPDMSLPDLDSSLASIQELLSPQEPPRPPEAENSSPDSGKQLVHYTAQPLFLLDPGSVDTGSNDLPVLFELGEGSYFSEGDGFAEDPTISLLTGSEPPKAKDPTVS
Sequence of CRX (O43186 whole entry): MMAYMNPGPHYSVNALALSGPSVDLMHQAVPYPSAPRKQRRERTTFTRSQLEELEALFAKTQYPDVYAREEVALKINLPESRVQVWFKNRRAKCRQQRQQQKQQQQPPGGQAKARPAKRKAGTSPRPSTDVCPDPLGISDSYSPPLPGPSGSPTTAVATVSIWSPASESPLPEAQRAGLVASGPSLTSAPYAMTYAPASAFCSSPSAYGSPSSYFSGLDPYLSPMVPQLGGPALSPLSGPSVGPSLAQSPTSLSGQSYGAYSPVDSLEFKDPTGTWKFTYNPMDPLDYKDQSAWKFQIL

On to AGAACT, for which the binding signal with HSF1 was 1.63 fold enrichment (6-mer frequency, TF over GST control); with SPIC, 1.03 fold enrichment (6-mer frequency, TF over GST control); with CRX, 1.02 fold enrichment (6-mer frequency, TF over GST control).
For the sequence CTAGGA, the binding signal with EHF is 1.01 fold enrichment (6-mer frequency, TF over GST control); with HSF1, 1.08 fold enrichment (6-mer frequency, TF over GST control); with SPIC it was 1.01 fold enrichment (6-mer frequency, TF over GST control).
